Experimental data as given in PubChem BioAssay (NCI).
About 83,000 compounds went through this panel and 20% of them were active in at least one assay; those are over-represented in the sample as a whole.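 Interpretation: 100, growth as untreated; towards 0, rising growth inhibition; 0, no net growth; 0 to -100, cell death. Compounds scoring below 10 were considered active.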 Active and inactive are the calls of the source.

System: T-47D breast
Experiment: NCI-60 one-dose screen, 48 h (100 = growth as untreated, 0 = no growth, -100 = all killed)
Details: 10 µM unless noted

SMILES | growth
O=C(N/N=C/c1ccc(Cl)cc1Cl)c1ccc2nc(-c3ccc(Cl)cc3)[nH]c2c1 | -13.1% (active)
O=C(Cn1nnc([N+](=O)[O-])n1)c1ccccc1 | 78.9% (inactive)
O=C1NC(=Nc2ccc(O)cc2)S/C1=C\c1cccs1 | 32.5% (inactive)
NC(=O)c1ccc(NC(=O)c2oc3ccccc3c2-c2cnn(-c3ccccc3)c2)cc1 | 49.8% [50 µM] (inactive)
CCOC(=O)/C=C/c1c(C)[nH]c(=O)[nH]c1=O | 102% (inactive)
Cc1cccc(NC(=O)CSc2nc3ccc([N+](=O)[O-])cc3[nH]2)c1 | 51.8% (inactive)
NS(=O)(=O)c1ccc(N/C=C/C(=O)c2cc3ccccc3oc2=O)cc1 | 89.1% (inactive)
C=CC(C)(O)CC/C=C(\CO)C(=O)OC1C(C)OC(O[C@](C)(C=C)CC/C=C(\CO)C(=O)O[C@H]2C[C@@]3(C(=O)OC4OC(CO)C(O)C(O)C4OC4OC(C)C(OC5OC(CO)C(O)C5O)C(OC5OC(CO)C(O)C(O)C5O)C4O)C(CC2(C)C)C2=CCC4[C@@]5(C)CC[C@H](OC6OC(COC7OC(C)C(O)C(O)C7OC7OCC(O)C(O)C7O)C(O)C(O)C6NC(C)=O)C(C)(C)C5CC[C@@]4(C)[C@]2(C)C[C@H]3O)C(O)C1O (stereo partly drawn) | -54% (active)
Nc1nc(C(=O)N/N=C/c2ccc(N3CCOCC3)cc2)nn1-c1ccc(S(N)(=O)=O)cc1 | 108% (inactive)

System: BT-549 breast
Experiment: as above
Details: 10 µM unless noted

SMILES | growth
O=S(=O)(c1ccccc1)N1CCCN(c2nc(-c3ccccc3)nc3nc(-c4ccccc4)oc23)CC1 | 107% (inactive)
Cc1cc2oc(=O)cc(CP(=O)(O)O)c2cc1O | 105% (inactive)
COC(=O)c1ccc2c(c1)c1c(C)c3ccncc3c(C)c1n2C | 43.5% (inactive)
CCOC(=O)N1CCN(S(=O)(=O)c2oc(-c3ccc(Cl)cc3)nc2C#N)CC1 | 92.2% (inactive)
CC(CN)[C@@H]1CC[C@]2(CO)CC[C@]3(C)[C@H](CC[C@@H]4[C@@]5(C)CCC(N)C(C)(C)[C@@H]5CC[C@]43C)[C@@H]12 (stereo partly drawn) | 44.9% (inactive)
C=CC1(C)C(O[Si](C)(C)C(C)(C)C)CC2C3OC(=O)NC31c1cccc3c1[C@H](C(=O)N3C)C2(C)C (stereo partly drawn) | 53.8% (inactive)
O=C1/C(=C/c2ccc(C(F)(F)F)cc2)COc2ccc(O)c(O)c21 | 10.9% (inactive)
Cc1ccccc1CNc1c2ccccc2nc2ccccc12 | 55.9% (inactive)
CCCCC(=O)Nc1ncc(Cc2ccccc2Cl)s1 | 47.1% (inactive)
C=CCn1c(SCC(=O)Nc2ccc(C(=O)/C=C/c3cc(OC)c(OC)c(OC)c3)cc2)nnc1-c1cc(-c2ccc(OC)cc2)nc2ccccc12 | 90.1% (inactive)
N#Cc1c(NC(=O)c2cccs2)[n+]([O-])c2ccc(Cl)cc2[n+]1[O-] | 113% (inactive)
CCOC(=O)c1c2c(n3c1NCC3)-c1ccccc1C2=O | 86.9% (inactive)
COc1ccc(NC(=O)c2cccc(C3CCc4c(cc(OC)c(OC)c4OC)O3)c2)cc1 (stereo not drawn) | 25.9% (inactive)
C[C@@H](CO)[C@@H]1CC[C@]2(C(=O)N3CCN(C)CC3)CC[C@]3(C)[C@H](CC[C@@H]4[C@@]5(C)CC[C@H](O)C(C)(C)[C@@H]5CC[C@]43C)[C@@H]12 | 75.8% (inactive)
COc1ccc(NC(=O)c2ccc(C(=O)Nc3ccc(OC)cc3OC)cc2)c(OC)c1 | 43.6% (inactive)
CCN(CC)CCCC(C)Nc1ccc2cc(OC)ccc2n1 (stereo not drawn) | 107% (inactive)
CCN(C(=O)N1CCN(c2cc3c(cc2F)c(=O)c(C(=O)O)cn3C2CC2)CC1)c1nc(-c2ccc(C)cc2)cs1 | -11.3% (active)
CCOC(=O)n1cc(-c2nonc2-c2cn(C)c3ccccc23)c2ccccc21 | 55.3% (inactive)
O=C1c2cccnc2C(=O)c2c1c(C(=O)OCCCN1CCCCC1)c1ccccn21 | -24.1% (active)
Cc1ccc(Nc2nc(-c3ccc(F)cc3)c(C#N)c(=O)n2C)cc1 | 52.8% (inactive)

SMILES | growth
COc1cc(/C=C2\C(=O)N(c3c(Cl)cccc3Cl)c3ccccc32)cc(OC)c1OCCCCCCn1c2ccccc2c(=O)c2ccccc21 | 94.4% (inactive)
CSCCC(NC(=O)c1ccccc1)C(=O)N/N=C1\S/C(=C/c2ccc(Cl)cc2)C(=O)N1C (stereo not drawn) | 87.3% (inactive)
CC1(C)CCC(S(=O)(=O)c2ccc3c(c2)/C(=N\O)c2cc(S(=O)(=O)N4CCN(c5ccc(F)cc5O)CC4)ccc2-3)CC1 | -86.7% (active)
Cc1cscc(C)c1=S | 99.7% (inactive)
O=C(O)C1CN(c2cccc(Cl)c2)N(c2cccc(Cl)c2)C1=O (stereo not drawn) | 101% (inactive)
CCNC(=O)Oc1ccc(/C(=C(/C)Cc2ccc(OC)cc2)c2ccc(OCCN3CCCC3)cc2)cc1 | 85.9% (inactive)
CC[C@H](C)[C@H](NC(=O)[C@H](CCCNC(=N)N)NC(=O)[C@H](Cc1c[nH]c2ccccc12)NC(=O)[C@@H](NC(=O)[C@H](CCCCN)NC(=O)[C@H](CCCCN)NC(=O)[C@@H](NC(=O)[C@@H](NC(=O)[C@@H](NC(=O)[C@H](CCCCN)NC(=O)[C@H](Cc1ccccc1)NC(=O)[C@H](CCCCN)NC(=O)[C@H](CCCCN)NC(=O)[C@H](Cc1ccccc1)NC(=O)[C@@H](NC(=O)[C@@H](N)CCCCN)[C@@H](C)CC)[C@@H](C)O)[C@@H](C)CC)[C@@H](C)CC)C(C)C)C(=O)N[C@@H](Cc1ccccc1)C(=O)NCC(=O)N[C@@H](CCCNC(=N)N)C(=O)N[C@@H](Cc1ccccc1)C(N)=O | 32.5% (inactive)
CC1O[C@@H]2C[C@@](O)([C@H]1O)n1c3ccccc3c3c4c(c5c6ccccc6n2c5c31)C(=O)NC4=O (stereo partly drawn) | 36.3% (inactive)
Cc1nc2sc(C(=O)Nc3cccc(Cl)c3)c(N)c2cc1C(O)c1ccccc1 (stereo not drawn) | 52.6% (inactive)
CC(C(=O)O)n1c(O)c(C=Nc2cccnc2)sc1=S (stereo not drawn) | 89.2% (inactive)
O=C(N/N=C/c1ccc(Cl)cc1Cl)c1ccc2nc(-c3ccc(Cl)cc3)[nH]c2c1 | 113% (inactive)
O=C(Cn1nnc([N+](=O)[O-])n1)c1ccccc1 | 113% (inactive)
O=C1NC(=Nc2ccc(O)cc2)S/C1=C\c1cccs1 | 35.8% (inactive)
NC(=O)c1ccc(NC(=O)c2oc3ccccc3c2-c2cnn(-c3ccccc3)c2)cc1 | 22.2% [50 µM] (inactive)
CCOC(=O)/C=C/c1c(C)[nH]c(=O)[nH]c1=O | 99.1% (inactive)
Cc1cccc(NC(=O)CSc2nc3ccc([N+](=O)[O-])cc3[nH]2)c1 | 100% (inactive)
NS(=O)(=O)c1ccc(N/C=C/C(=O)c2cc3ccccc3oc2=O)cc1 | 95.5% (inactive)
C=CC(C)(O)CC/C=C(\CO)C(=O)OC1C(C)OC(O[C@](C)(C=C)CC/C=C(\CO)C(=O)O[C@H]2C[C@@]3(C(=O)OC4OC(CO)C(O)C(O)C4OC4OC(C)C(OC5OC(CO)C(O)C5O)C(OC5OC(CO)C(O)C(O)C5O)C4O)C(CC2(C)C)C2=CCC4[C@@]5(C)CC[C@H](OC6OC(COC7OC(C)C(O)C(O)C7OC7OCC(O)C(O)C7O)C(O)C(O)C6NC(C)=O)C(C)(C)C5CC[C@@]4(C)[C@]2(C)C[C@H]3O)C(O)C1O (stereo partly drawn) | 104% (inactive)
Nc1nc(C(=O)N/N=C/c2ccc(N3CCOCC3)cc2)nn1-c1ccc(S(N)(=O)=O)cc1 | 116% (inactive)
